In PubChem BioAssay AID602310 (National Center for Advancing Translational Sciences (NCATS), 2012):
About 310 (0.076%) of roughly 410,000 compounds were called active. A call without a number means that no potency is given here. About 2% were inconclusive and are not listed. Calls follow the shape of the dose curve; as a rule, active = well fitted curve in the direction sought with a large enough effect; inconclusive = small, poorly fitted or top-dose-only effect; inactive = flat fitted curve, though single readings scatter. The sample as a whole holds a higher share of actives than the screen did.

Each molecule was assayed against DNA dC->dU-editing enzyme APOBEC-3G (Homo sapiens) (UniProt Q9HC16) (assay: qHTS for Inhibitors of Vif-A3G Interactions: qHTS). Conditions: HeLa A3G-eYFP + Vif (tagged APOBEC3G with the HIV-1 protein that degrades it), YFP fluorescence, overnight; series mostly up to 46.1 µM.
Summary of the method: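 HeLa cells stably expressing Vif and C-terminally eYFP-tagged A3G, seeded overnight at 37 deg C, then exposed to compound by pintool overnight at 37 deg C. Rise in yellow fluorescence (Ex 488/Em 500-530, Acumen) marks blocked Vif-driven A3G degradation.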
Also: nearly all actives have a fitted effect of over 60% in size.
Potency is read from the fitted curve at half-maximal effect.

Sequence of DNA dC->dU-editing enzyme APOBEC-3G (Homo sapiens) (Q9HC16 whole entry, looked up): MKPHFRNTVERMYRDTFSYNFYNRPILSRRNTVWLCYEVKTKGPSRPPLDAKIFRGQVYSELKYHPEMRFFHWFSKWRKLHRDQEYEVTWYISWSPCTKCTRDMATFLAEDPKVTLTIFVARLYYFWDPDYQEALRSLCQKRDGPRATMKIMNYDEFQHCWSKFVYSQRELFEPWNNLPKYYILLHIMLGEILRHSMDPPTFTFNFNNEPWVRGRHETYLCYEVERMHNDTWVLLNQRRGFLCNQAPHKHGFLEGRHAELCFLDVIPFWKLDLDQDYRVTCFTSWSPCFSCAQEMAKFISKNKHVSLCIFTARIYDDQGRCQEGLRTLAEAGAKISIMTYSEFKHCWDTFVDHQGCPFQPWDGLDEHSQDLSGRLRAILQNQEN

| Compound | Potency |
| --- | --- |
| COc1ccc(/C=C/c2ccnc3ccccc23)cc1OC | inactive |
| CC(C)(C)c1ccc(C(=O)C[N+]2(C)CCCc3ccccc32)cc1 (stereo unspecified) | inactive |
| COc1cc(OC)c(NC(=O)c2c3c(nn2C)-c2ccccc2SC3)cc1Cl | inactive |
| Cc1oc2c(c1C(=O)Nc1ccc(F)c(F)c1)C1=NCCN1C=N2 | inactive |
| CN(C)c1cccc2ccccc12 | inactive |
| N#CC1=C(N)Oc2c(sc3ccccc23)C1c1ccco1 (stereo unspecified) | 11.2 µM (active) |
| O=C1NC(c2ccccc2)Oc2ccccc21 (stereo unspecified) | inactive |
| CCN(CC)N=Nc1cccc(NC(C)=O)c1 | inactive |
| CN(C)c1ccc(/C=C/c2c3ccccc3nc3ccccc23)cc1 | inactive |
| Cc1cccc(CNC(=O)c2cnc3sc(N4CCCCC4)nn3c2=O)c1 | inactive |
| CC(C)Sc1oc(-c2cccs2)nc1S(=O)(=O)c1ccc(Cl)cc1 | inactive |
| CCOC(=O)c1ccc(NC(=O)c2c(NCc3cccs3)sc3c2CCCC3)cc1 | inactive |
| CN(C)c1ccc(/C=C/c2sc3ccccc3[n+]2C)cc1 | inactive |
| CCOc1ccc(-c2cc3nc(C4CCN(C(=O)OC(C)(C)C)CC4)c(C(=O)Nc4ccc(C(=O)OC)cc4)cn3n2)cc1 | inactive |
| CCOc1ccc(S(=O)(=O)c2cn(Cc3ccccc3)c3ccc(OCC)cc3c2=O)cc1 | inactive |
| O=C(c1cnn2c1NC(=C1CC1)C=C2C(F)F)N1CCc2ccccc2C1 | inactive |
| C[N+]1(CC(=O)c2cccs2)CCOCC1 | inactive |
| O=C(CSc1ncc(S(=O)(=O)c2ccc(Br)cc2)c(=O)[nH]1)Nc1ccc2c(c1)OCCO2 | inactive |
| COc1cccc(NC(=O)Nc2ccc3c(c2)N(C)C(=O)c2ccccc2S3)c1 | inactive |
| Cc1cccc(NC(=O)c2nnn(CC(=O)Nc3ccc(C(C)C)cc3)c2N)c1C | inactive |
| CCc1cc2c(cc3c(=O)n(CC(=O)N4CCN(c5cc(Cl)ccc5C)CC4)nc(CC)n32)s1 | inactive |
